Screens (PubChem BioAssay)
LGR2 antag: inhibitors of bursicon-induced LGR2 CRE-luciferase signal, primary screen, cell-based, HEK293, CRE-luciferase reporter, bursicon stimulation; bursicon-stimulated, 4 h; inhibition, % at 9.99 µM; hit rate 0.35% among 380,000; Drosophila bursicon receptor LGR2 (rickets);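 active = drop in luminescence signal, shown as inhibition above about 50% in the replicate tests, limit read from the data, passing the limit was not always enough; inconclusive = probably only some replicates passing the limit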;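 note: agonist challenge used bursicon conditioned medium at about half maximal strength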
TROY NFkB inh: inhibitors of TROY-driven NF-kB signaling, primary screen, Q293 LMP1-TROYcd cells, NF-kB luciferase, uHTS | AID 1347056, 2019 | hit rate 0.98% among 360,000 | inhibition, % at 10 µM | Q293 LMP1-TROYcd NF-kB luciferase reporter, 4 h;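 active = compounds whose plate-normalised and pattern-corrected inhibition of the luciferase reporter signal at the single screening dose is 50% or more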
LMP1 NFkB inh: EBV LMP1-driven NF-kappaB luciferase reporter inhibitors, primary screen, cell-based, luminescence, single point. LMP1-induced NF-kappaB luciferase reporter cells. inhibition, % at 12.5 µM. hit rate 0.69% among 350,000; in the data active = inhibition above about 41%; inconclusive = no clear call, values can overlap the other calls
HSP90 inh: HSP90 inhibitors, primary screen, cell lysate, luminescence. AID 1789, 2009. Rabbit reticulocyte lysate, luciferase refolding luminescence, 3 h. hit rate 0.91% among 290,000. inhibition, % at 5.6 µM;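 active = inhibition above the screen-wide mean plus 3 SD, computed separately per campaign, cut at about 16% in these data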;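 note: inhibitors lower the luminescence because luciferase stays unfolded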
aDG glyco act: activators of alpha-DG glycosylation, primary screen, uHTS, Pro5-aDG cells, AlphaScreen. alpha-DG glycosylation AlphaScreen (IIH6); 0% Pro5, 100% B10-LARGE cell signal. activation, % at 10 µM. hit rate 0.22% among 360,000. AID 624168, 2012;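 active = activation of at least 8% versus controls, or a plate z-score of at least 8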;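 note: Pro5 are CHO cells carrying HIG-tagged alpha-DG that lacks glycosylation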
TWEAK-Fn14 inh: inhibitors of TWEAK-Fn14 signaling, primary screen, luciferase reporter cells, uHTS. TWEAK-stimulated Fn14 reporter cells, luciferase luminescence, 8 h. inhibition, % at 10 µM. hit rate 2% among 360,000. AID 1159606, 2016; in the data active = inhibition above about 50%
Hits are given with their value; i = inactive; ? = inconclusive; nt = not tested or not shown. Compounds with a hit are over-represented: about 2.6% of the library has one in this group of screens.

SMILES	LGR2 antag	TROY NFkB inh	LMP1 NFkB inh	HSP90 inh	aDG glyco act	TWEAK-Fn14 inh
CCS(=O)(=O)NCC[C@H]1CC[C@@H](NC(=O)C2CCC2)[C@H](CO)O1	i	nt	nt	nt	nt	nt
C[C@H](CO)N1C[C@H](C)[C@@H](CN(C)Cc2ccc(Oc3ccccc3)cc2)Oc2ccc(NC(=O)CCC(F)(F)F)cc2CC1=O	i	nt	nt	nt	nt	nt
O=S(=O)(c1ccc(F)cc1)N1CCCCN2[C@@H](CO)[C@@H](c3ccc(-c4ccccc4)cc3)[C@@H]2C1	i	nt	nt	nt	nt	nt
O=C(NC1=NCCS1)c1ccc(OCC2CCCO2)cc1 (configuration not stated)	nt	i	i	i	i	i
CCOc1cc(/C=C2\COc3ccccc3C2=O)cc(Br)c1OCC(=O)N(C)C	i	79	i	i	i	70
C[C@H]1CN([C@@H](C)CO)C(=O)c2cc(-c3ccc(F)cc3)cnc2O[C@@H]1CN(C)S(C)(=O)=O	i	nt	nt	nt	nt	nt
C/C(=N\Nc1ccc(C(=O)c2c(C)cc3ccccn23)cc1[N+](=O)[O-])c1ccc(O)cc1	i	i	i	i	i	62
Cc1cccc(NCc2nc3ccccc3n2Cc2ccccc2)c1	nt	i	i	i	i	i
O=C(/C=C/c1ccc(NC(=O)c2ccccc2-c2ccccc2C(=O)O)cc1)c1ccccc1	i	i	i	i	i	59
COc1ccccc1C#Cc1ccc([C@H]2[C@H](C#N)N(C(=O)C3CCCCC3)[C@H]2CO)cc1	83	nt	nt	nt	nt	nt
COc1cc(C2c3cc4c(cc3C(O)C3COCC23)OCO4)cc(OC)c1OC (configuration not stated)	i	i	i	nt	i	i
CC(=O)c1ccc(NC(=O)/C(Cl)=C/c2ccccc2)cc1	i	71	i	i	i	i
C[C@@H]1CCCCO[C@H](CN(C)C(=O)Nc2ccc3c(c2)OCO3)[C@@H](C)CN([C@@H](C)CO)C(=O)c2cc(NC(=O)CCCN(C)C)ccc2O1	i	nt	nt	nt	nt	nt
Cc1ccccc1OCc1nnc(SCC(=O)Nc2ccc3nc(SCC(=O)NC(C)(C)C)sc3c2)n1C	nt	nt	i	i	i	89
Cc1c(NC(=O)c2cc3c(s2)-c2ccccc2OC3)cccc1[N+](=O)[O-]	i	i	i	i	i	62.0
CC1N(C)c2cc(NC(=O)c3ccco3)c(P(=O)(Nc3ccc([N+](=O)[O-])cc3)N3CCOCC3)cc2C1(C)C (configuration not stated)	i	i	i	i	i	i
C[C@@H]1CN([C@@H](C)CO)C(=O)Cc2cc(NC(=O)C3CCCCC3)ccc2O[C@H]1CN(C)CC1CCCCC1	i	nt	nt	nt	nt	nt
COc1cc(NC(=O)CNc2cccc(S(=O)(=O)N3CCOCC3)c2)cc(OC)c1	i	77.7	i	nt	i	i
CCOc1ccc(S(=O)(=O)Nc2ccc(C(=O)N(CC)CC(=O)NCc3cccs3)cc2)cc1	i	i	i	nt	i	74
COc1ccc(/C=C/c2noc(-c3ccccc3O)n2)cc1	i	i	i	i	i	56
Cc1ccc(OCc2nc(C#N)c(NCc3ccco3)o2)cc1	nt	i	i	i	i	i
Cc1cccc(-c2noc(-c3ccc4c(c3)OCO4)n2)c1	66	i	i	i	i	57
COc1cc(C2c3cc4c(cc3C(OC3OC5COC(c6cccs6)OC5C(O)C3O)C3COC(=O)C23)OCO4)cc(OC)c1O (configuration not stated)	i	i	75	i	i	i
O=C(/C=C/Nc1ccc(F)cc1F)c1ccco1	?	i	i	i	i	73
C=C1C(=O)OC2C=C(CO)C3OC3C3OC3(C)CC(OC(=O)/C(=C/C)COC(C)=O)C12 (configuration not stated)	i	i	70	nt	i	83
SMILES	LGR2 antag	TROY NFkB inh	LMP1 NFkB inh	HSP90 inh	aDG glyco act	TWEAK-Fn14 inh
CC(C)(C)NC(=O)CSc1nc2ccc(NC(=O)CSc3nnnn3Cc3ccccc3)cc2s1	nt	50	i	i	5.7	73
CCCNC(=O)N1C[C@@H](C)[C@H](OC)CN(C)C(=O)c2ccc(NC(=O)CCC)cc2OC[C@@H]1C	i	nt	nt	nt	nt	nt
O=C(Nc1ccc(S(=O)(=O)N2CCCC2)cc1)c1ccc(CN2CCc3ccccc3C2)cc1	i	i	i	i	i	68
CCOc1ccccc1C(=O)N[C@H](C(=O)OCc1cc([N+](=O)[O-])cc2c1OCOC2)C(C)C	i	i	49	i	i	i
CCc1cccc(N=c2c([N+](=O)[O-])nn(-c3ccc4c(c3)OCCO4)n2O)c1	i	55	i	i	i	i
O=C(NCc1ccco1)/C(=C/c1ccco1)NC(=O)c1ccco1	i	i	i	i	i	i
Clc1ccc(SCc2csc(N3CCOCC3)n2)cc1	i	i	i	i	i	i
COc1ccc(NC(=O)Nc2ccc3c(c2)[C@@H]2C[C@@H](CC(=O)NC4CCCCC4)O[C@H](CO)[C@@H]2O3)cc1	i	nt	nt	nt	nt	nt
COc1cccc(CNC(=O)c2cc3c(C)nc4ccccc4c3o2)c1	i	i	i	i	i	52.3
Cc1cccc(C)c1NS(=O)(=O)c1ccc(NC(=O)c2ccc(Cl)c([N+](=O)[O-])c2)cc1	i	68	i	i	i	87
C[C@@H]1CCCCO[C@H](CN(C)S(=O)(=O)c2ccc(Cl)cc2)[C@@H](C)CN([C@@H](C)CO)C(=O)c2cc(NC(=O)c3ccncc3)ccc2O1	i	nt	nt	nt	nt	nt
CC(C)(C)C(=O)Cn1ncc(Cl)c(Cl)c1=O	nt	i	i	i	i	97
CCOC(=O)CS(=O)(=O)c1nc(-c2ccccc2)cc(C(F)(F)F)n1	nt	i	?	i	i	i
NC(=O)NC[C@@H]1CC[C@@H](Cc2ccc(-c3ccccc3)cc2)O1	nt	i	i	nt	i	i
COCC(=O)Nc1ccc2c(c1)C(=O)N(C)C[C@@H](OC)[C@@H](C)CN(Cc1ccncc1)[C@@H](C)CO2	i	nt	nt	nt	nt	nt
Cc1ccc(C(=O)N/N=C/c2ccc([N+](=O)[O-])s2)cc1	nt	i	i	i	13	95
Cc1noc(C)c1S(=O)(=O)N(C)C[C@@H]1Oc2ccc(NC(=O)CCCCCC(=O)Nc3ccccc3N)cc2CC(=O)N([C@@H](C)CO)C[C@H]1C	i	nt	nt	nt	nt	nt
Cc1cc(C(=O)Nc2ccc(Cl)cc2)c(C)n1Cc1cccs1	i	51	i	16	i	60
COC(=O)c1c(C)[nH]c(C(=O)/C=C/c2ccccc2F)c1C	i	60	i	i	i	51
O=[N+]([O-])c1ccc(-n2nnnc2-c2ccccc2)c([N+](=O)[O-])c1	i	i	i	i	i	87
CCc1noc(C)c1C(=O)N(C)CC(=O)Nc1ccc(OC)cc1	i	i	i	nt	i	i
Nc1c(C(=O)O)cnc2c(-c3ccc(Cl)cc3)cnn12	i	i	i	i	i	67
COc1ccccc1NC(=O)c1ccc(COc2ccc3c(c2)CCC3)cc1	i	i	i	i	i	i
CCc1ccc(-c2nn(-c3ccccc3)cc2C2SCC(=O)N2Cc2ccco2)cc1 (configuration not stated)	nt	i	i	i	i	53
COc1ccc(S(=O)(=O)N2CCCCC2)cc1NC(=O)CNc1ccccc1N1CCCC1=O	i	i	i	nt	i	i
